Data on 1 sequence can be found in PMC7862700, “An all-to-all approach to the identification of sequence-specific readers for epigenetic DNA modifications on cytosine”.

What all share (assay): DAPPL (digital affinity profiling via proximity ligation, sequencing); 10 mM Tris-HCl pH 7.5, 50 mM NaCl, 1 mM DTT, 4% glycerol, room temperature, 30 min; GST-TFs on glutathione beads, 16-mer random dsDNA library, 0.1% formaldehyde crosslink after washing; high values mean tight binding
The target in one test is T1, FEV (Homo sapiens, UniProt Q99581 1-238).
T1 sequence: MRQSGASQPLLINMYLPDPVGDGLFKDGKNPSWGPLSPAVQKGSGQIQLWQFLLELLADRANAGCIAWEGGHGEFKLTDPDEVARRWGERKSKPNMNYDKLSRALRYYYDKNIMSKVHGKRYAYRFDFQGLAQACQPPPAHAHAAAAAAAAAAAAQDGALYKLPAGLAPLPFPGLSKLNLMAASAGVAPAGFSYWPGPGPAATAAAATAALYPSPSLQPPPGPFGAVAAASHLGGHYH
Conditions: protein: recombinant; tags: N-terminal GST; dsDNA, one strand shown. The method, boiled down: (§1)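 Human transcription factors were made in yeast as GST fusions, captured on glutathione beads and barcoded with DNA. With a tag-only sample included, the pool was incubated with 200 nmole of a random double-stranded 16-mer DNA library in Tris/NaCl/DTT/glycerol buffer at room temperature for 30 min, then crosslinked with 0.1% formaldehyde after washing, ligated by proximity, amplified and sequenced. For binding signal, each hexamer's read frequency for a factor is divided by its frequency for the tag-only sample.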

The target of the next test is ETV5 (Homo sapiens, UniProt P41161 1-510). Particulars: protein: recombinant; tags: N-terminal GST; dsDNA, one strand shown. The method, boiled down: as §1
For the next test, the target named is HSF1 (Homo sapiens, UniProt Q00613 1-529). Conditions: protein: recombinant; tags: N-terminal GST; chain copies: 3; dsDNA, one strand shown. The method, boiled down: as §1
The next test has as its target T2, SPIC (Homo sapiens, UniProt Q8N5J4 1-248).
T2 sequence: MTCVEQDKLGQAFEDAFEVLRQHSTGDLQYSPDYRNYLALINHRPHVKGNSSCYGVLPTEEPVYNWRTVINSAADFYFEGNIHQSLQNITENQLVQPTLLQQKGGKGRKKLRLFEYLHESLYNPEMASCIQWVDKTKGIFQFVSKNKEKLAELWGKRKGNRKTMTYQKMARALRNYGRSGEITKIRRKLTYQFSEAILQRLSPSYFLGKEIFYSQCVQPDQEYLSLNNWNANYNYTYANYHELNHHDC
Particulars: protein: recombinant; tags: N-terminal GST; dsDNA, one strand shown. The procedure, abridged:
as §1

The target in a further test is ELF4 (Homo sapiens, UniProt Q99607 1-663). Particulars: protein: recombinant; tags: N-terminal GST; dsDNA, one strand shown. The procedure, abridged: as §1
The next test addresses T3, ELK4 (Homo sapiens, UniProt P28324-2 1-405).
T3 sequence: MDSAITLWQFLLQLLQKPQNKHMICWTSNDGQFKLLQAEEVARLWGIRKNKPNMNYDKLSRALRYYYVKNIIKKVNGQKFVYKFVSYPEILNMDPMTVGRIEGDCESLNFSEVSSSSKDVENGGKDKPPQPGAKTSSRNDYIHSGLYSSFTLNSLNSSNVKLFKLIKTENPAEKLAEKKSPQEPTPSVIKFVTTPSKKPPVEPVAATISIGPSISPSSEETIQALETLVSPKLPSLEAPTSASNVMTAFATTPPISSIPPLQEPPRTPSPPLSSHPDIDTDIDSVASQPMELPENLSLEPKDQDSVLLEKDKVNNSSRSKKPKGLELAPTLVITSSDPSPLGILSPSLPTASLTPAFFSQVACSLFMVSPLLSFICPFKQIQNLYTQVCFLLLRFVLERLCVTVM
Particulars: protein: recombinant; tags: N-terminal GST; dsDNA, one strand shown. The procedure, abridged:
as §1

The target of a further test is T4, ETV2 (Homo sapiens, UniProt O00321 1-342).
T4 sequence: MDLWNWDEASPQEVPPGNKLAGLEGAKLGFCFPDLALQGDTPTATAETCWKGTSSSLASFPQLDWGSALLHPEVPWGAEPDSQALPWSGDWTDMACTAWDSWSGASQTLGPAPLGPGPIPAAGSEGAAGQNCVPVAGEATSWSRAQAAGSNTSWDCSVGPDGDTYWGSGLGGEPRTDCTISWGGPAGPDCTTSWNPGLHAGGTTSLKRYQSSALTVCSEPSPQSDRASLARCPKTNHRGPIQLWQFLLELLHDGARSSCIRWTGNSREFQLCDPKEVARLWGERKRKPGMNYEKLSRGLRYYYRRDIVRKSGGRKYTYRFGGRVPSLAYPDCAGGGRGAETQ
Particulars: protein: recombinant; tags: N-terminal GST; dsDNA, one strand shown. The method, boiled down: as §1

In the next test the target is T5, ELF3 (Homo sapiens, UniProt P78545 1-371).
T5 sequence: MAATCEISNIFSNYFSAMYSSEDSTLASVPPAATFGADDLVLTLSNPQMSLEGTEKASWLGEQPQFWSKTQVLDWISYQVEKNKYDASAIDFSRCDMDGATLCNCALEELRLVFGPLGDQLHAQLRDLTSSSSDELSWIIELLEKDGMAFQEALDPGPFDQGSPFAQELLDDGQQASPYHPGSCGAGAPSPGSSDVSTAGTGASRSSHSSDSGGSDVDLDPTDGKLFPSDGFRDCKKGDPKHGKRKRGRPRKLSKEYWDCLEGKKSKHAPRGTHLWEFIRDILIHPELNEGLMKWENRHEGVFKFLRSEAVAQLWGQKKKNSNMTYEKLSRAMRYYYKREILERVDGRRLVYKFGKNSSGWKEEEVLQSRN
Conditions: protein: recombinant; tags: N-terminal GST; dsDNA, one strand shown. The method, boiled down: as §1

In the next test the target is CRX (Homo sapiens, UniProt O43186 1-299). Conditions: protein: recombinant; tags: N-terminal GST; dsDNA, one strand shown. The procedure, abridged:
as §1

Another test deals with ETV1 (Homo sapiens, UniProt P50549 1-477). Particulars: protein: recombinant; tags: N-terminal GST; dsDNA, one strand shown. The procedure, abridged: as §1
For the next test, the target named is T6, ERF (Homo sapiens, UniProt P50548 1-548).
T6 sequence: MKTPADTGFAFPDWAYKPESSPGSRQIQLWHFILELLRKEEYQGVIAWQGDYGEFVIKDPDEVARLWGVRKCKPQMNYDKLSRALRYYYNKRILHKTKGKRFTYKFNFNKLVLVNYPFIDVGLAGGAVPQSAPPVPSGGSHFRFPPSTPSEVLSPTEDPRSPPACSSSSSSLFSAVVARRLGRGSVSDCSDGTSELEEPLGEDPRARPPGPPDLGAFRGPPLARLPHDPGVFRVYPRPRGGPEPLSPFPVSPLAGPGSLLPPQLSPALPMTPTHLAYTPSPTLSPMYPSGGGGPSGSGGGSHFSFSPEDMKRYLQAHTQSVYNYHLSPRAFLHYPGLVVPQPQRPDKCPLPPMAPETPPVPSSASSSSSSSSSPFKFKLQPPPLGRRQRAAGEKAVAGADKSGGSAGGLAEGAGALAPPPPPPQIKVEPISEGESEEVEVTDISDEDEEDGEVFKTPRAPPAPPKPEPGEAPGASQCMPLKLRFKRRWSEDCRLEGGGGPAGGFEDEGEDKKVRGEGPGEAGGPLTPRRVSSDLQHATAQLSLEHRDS
Conditions: protein: recombinant; tags: N-terminal GST; dsDNA, one strand shown. The method, boiled down: as §1

A further test deals with T7, ETV3L (Homo sapiens, UniProt Q6ZN32 1-361).
T7 sequence: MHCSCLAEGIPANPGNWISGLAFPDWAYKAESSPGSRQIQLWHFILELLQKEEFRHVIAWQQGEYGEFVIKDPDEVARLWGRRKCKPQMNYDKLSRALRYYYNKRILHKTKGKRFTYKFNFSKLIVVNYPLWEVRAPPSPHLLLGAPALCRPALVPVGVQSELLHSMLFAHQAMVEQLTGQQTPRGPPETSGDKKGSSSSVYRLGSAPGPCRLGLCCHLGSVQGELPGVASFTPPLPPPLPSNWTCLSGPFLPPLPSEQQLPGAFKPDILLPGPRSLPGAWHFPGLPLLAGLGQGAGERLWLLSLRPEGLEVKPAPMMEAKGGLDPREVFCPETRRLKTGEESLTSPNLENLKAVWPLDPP
Particulars: protein: recombinant; tags: N-terminal GST; dsDNA, one strand shown. The method, boiled down:
as §1

For a further test, the target named is T8, ETS2 (Homo sapiens, UniProt P15036 1-469).
T8 sequence: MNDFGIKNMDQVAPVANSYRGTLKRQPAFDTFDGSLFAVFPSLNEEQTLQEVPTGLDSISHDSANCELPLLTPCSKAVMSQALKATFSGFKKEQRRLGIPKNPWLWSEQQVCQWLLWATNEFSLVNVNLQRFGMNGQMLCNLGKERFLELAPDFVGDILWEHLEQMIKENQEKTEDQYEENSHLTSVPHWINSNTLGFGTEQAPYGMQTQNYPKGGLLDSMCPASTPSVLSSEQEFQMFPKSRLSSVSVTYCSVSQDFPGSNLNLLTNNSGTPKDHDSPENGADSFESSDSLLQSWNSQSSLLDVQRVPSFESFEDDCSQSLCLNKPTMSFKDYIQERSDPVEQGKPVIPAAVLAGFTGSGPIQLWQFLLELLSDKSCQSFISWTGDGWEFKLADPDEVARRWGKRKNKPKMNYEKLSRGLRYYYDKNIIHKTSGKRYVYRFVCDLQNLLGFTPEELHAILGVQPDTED
Conditions: protein: recombinant; tags: N-terminal GST; dsDNA, one strand shown. The procedure, abridged:
as §1

The target of the next test is T9, SPDEF (Homo sapiens, UniProt O95238 1-335).
T9 sequence: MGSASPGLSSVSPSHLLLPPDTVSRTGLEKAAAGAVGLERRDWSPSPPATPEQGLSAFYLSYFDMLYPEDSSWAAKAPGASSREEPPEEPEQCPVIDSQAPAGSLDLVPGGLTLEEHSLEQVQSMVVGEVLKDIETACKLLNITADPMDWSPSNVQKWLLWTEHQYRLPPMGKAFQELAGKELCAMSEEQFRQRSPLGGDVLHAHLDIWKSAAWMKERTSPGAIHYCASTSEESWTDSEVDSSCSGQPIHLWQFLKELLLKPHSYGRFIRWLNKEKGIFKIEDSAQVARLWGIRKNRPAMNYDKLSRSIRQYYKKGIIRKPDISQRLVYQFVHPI
Particulars: protein: recombinant; tags: N-terminal GST; dsDNA, one strand shown. The method, boiled down: as §1

The next test deals with T10, ETV7 (Homo sapiens, UniProt Q9Y603 1-341).
T10 sequence: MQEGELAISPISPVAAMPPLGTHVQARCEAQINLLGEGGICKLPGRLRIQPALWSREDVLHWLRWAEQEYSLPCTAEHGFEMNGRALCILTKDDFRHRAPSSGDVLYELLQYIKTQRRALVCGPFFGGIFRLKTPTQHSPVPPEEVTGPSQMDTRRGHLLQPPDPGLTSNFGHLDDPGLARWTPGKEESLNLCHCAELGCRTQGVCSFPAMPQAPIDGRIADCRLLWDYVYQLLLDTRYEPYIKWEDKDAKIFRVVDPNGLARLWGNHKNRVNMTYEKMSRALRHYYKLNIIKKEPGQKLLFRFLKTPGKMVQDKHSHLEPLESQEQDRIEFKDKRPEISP
Conditions: protein: recombinant; tags: N-terminal GST; dsDNA, one strand shown. The procedure, abridged:
as §1

A further test concerns the target T11, ELF5 (Homo sapiens, UniProt Q9UKW6-2 1-255).
T11 sequence: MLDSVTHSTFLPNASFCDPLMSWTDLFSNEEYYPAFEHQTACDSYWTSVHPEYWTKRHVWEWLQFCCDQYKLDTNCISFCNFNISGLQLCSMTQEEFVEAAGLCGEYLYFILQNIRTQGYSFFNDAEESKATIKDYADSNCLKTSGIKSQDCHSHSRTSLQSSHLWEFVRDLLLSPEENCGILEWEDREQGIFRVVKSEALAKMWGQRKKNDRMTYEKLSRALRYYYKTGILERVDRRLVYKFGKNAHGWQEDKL
Particulars: protein: recombinant; tags: N-terminal GST; dsDNA, one strand shown. The method, boiled down: as §1

A further test concerns the target T12, ETV3 (Homo sapiens, UniProt P41162-2 1-143).
T12 sequence: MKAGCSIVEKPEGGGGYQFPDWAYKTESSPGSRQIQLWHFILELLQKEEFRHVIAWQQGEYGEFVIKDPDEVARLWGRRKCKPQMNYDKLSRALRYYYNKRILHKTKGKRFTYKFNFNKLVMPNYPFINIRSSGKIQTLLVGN
Conditions: protein: recombinant; tags: N-terminal GST; dsDNA, one strand shown. The procedure, abridged:
as §1

In a further test the target is ETV6 (Homo sapiens, UniProt P41212 1-452). Conditions: protein: recombinant; tags: N-terminal GST; dsDNA, one strand shown. The procedure, abridged: as §1
Chain of ETV6 (P41212 whole entry): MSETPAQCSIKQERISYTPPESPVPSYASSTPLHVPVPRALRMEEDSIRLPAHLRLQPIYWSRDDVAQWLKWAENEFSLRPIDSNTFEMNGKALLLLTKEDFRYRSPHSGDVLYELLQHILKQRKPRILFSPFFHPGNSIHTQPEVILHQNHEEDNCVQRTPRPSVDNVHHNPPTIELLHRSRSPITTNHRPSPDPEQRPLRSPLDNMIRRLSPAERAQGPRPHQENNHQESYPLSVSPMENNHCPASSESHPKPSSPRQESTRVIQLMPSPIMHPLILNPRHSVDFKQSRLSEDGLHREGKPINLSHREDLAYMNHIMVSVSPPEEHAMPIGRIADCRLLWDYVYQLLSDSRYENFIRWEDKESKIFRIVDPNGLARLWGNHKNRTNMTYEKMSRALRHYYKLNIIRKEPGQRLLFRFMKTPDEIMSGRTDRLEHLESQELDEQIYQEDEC

Chain of ETV1 (P50549 whole entry): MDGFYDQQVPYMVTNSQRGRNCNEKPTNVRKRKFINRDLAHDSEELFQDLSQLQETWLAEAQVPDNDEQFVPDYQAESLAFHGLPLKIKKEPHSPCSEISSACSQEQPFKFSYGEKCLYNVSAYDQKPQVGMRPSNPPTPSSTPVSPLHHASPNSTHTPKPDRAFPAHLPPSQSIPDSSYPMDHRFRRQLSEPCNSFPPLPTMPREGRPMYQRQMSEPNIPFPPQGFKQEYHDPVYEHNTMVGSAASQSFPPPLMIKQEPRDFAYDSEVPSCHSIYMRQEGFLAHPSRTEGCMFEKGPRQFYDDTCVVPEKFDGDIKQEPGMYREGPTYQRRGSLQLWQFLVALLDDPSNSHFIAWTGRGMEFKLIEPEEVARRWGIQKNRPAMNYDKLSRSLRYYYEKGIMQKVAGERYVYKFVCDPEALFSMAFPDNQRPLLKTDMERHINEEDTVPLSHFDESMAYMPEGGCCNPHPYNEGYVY
Chain of CRX (O43186 whole entry): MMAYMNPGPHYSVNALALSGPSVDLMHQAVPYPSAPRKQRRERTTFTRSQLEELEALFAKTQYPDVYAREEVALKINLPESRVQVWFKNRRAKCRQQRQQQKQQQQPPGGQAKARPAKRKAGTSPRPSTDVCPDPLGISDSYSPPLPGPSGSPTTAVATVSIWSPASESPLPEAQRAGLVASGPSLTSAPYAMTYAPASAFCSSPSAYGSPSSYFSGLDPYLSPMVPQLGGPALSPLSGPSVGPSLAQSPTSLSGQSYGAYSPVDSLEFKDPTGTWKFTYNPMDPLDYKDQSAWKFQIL
Chain of ETV5 (P41161 whole entry): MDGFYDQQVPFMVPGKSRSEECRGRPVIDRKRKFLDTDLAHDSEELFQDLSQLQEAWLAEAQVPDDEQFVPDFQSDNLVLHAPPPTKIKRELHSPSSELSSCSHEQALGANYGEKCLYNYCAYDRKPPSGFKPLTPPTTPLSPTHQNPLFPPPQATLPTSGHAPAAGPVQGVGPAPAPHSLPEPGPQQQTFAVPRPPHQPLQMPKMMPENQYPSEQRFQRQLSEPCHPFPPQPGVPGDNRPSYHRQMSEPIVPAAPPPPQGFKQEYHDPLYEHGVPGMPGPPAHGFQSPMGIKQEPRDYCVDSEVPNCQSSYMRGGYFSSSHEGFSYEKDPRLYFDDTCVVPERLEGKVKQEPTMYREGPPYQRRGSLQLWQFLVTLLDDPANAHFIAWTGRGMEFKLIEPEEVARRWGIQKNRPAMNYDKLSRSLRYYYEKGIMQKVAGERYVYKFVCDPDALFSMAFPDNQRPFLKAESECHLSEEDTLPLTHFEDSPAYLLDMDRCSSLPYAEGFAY
Chain of ELF4 (Q99607 whole entry): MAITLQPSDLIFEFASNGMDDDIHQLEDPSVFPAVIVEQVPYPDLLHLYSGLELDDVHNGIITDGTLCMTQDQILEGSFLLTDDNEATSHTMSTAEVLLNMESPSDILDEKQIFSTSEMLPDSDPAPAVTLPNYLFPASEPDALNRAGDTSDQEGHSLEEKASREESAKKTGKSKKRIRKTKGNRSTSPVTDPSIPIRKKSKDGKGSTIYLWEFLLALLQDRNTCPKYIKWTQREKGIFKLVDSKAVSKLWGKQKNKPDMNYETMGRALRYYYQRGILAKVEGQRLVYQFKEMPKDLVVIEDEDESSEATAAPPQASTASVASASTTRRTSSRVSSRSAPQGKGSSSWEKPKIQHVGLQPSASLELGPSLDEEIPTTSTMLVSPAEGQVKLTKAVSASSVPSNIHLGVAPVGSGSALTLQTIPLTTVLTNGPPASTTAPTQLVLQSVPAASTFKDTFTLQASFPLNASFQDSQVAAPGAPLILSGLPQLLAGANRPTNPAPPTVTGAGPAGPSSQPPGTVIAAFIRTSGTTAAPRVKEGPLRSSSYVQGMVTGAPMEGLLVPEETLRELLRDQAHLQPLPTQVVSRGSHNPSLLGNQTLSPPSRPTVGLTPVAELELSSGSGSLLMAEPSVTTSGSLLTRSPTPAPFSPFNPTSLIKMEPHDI
Chain of HSF1 (Q00613 whole entry): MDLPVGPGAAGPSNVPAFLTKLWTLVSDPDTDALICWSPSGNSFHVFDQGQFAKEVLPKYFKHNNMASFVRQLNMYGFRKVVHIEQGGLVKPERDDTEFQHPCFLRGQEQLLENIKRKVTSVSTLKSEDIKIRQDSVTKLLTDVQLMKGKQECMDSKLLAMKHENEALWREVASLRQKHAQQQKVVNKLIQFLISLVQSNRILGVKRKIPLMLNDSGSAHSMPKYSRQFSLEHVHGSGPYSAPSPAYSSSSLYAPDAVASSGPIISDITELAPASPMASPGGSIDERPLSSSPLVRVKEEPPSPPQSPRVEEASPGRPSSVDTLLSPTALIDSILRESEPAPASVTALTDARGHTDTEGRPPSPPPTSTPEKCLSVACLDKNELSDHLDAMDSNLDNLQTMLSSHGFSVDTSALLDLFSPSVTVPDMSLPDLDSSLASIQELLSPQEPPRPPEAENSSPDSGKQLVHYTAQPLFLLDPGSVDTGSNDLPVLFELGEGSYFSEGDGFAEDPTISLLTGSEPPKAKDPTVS

Take TCCTAA: the binding signal with FEV was 1.41 fold enrichment (6-mer frequency, TF over GST control); in the test with ETV5, 1.4 fold enrichment (6-mer frequency, TF over GST control); in the test with HSF1 it was 1.66 fold enrichment (6-mer frequency, TF over GST control); with SPIC, 1.38 fold enrichment (6-mer frequency, TF over GST control); with ELF4, 1.44 fold enrichment (6-mer frequency, TF over GST control); with ELK4, 1.39 fold enrichment (6-mer frequency, TF over GST control). In addition, the binding signal is 1.47 fold enrichment (6-mer frequency, TF over GST control) with ETV2; 1.57 fold enrichment (6-mer frequency, TF over GST control) with ELF3; 2.09 fold enrichment (6-mer frequency, TF over GST control) in the test with CRX; 1.32 fold enrichment (6-mer frequency, TF over GST control) with ETV1; 1.55 fold enrichment (6-mer frequency, TF over GST control) in the test with ERF; 1.36 fold enrichment (6-mer frequency, TF over GST control) with ETV3L. For the same sequence, the binding signal with ETS2 was 1.49 fold enrichment (6-mer frequency, TF over GST control); with SPDEF it was 1.6 fold enrichment (6-mer frequency, TF over GST control); in the test with ETV7, 1.48 fold enrichment (6-mer frequency, TF over GST control); with ELF5, 1.5 fold enrichment (6-mer frequency, TF over GST control); with ETV3, 1.45 fold enrichment (6-mer frequency, TF over GST control); in the test with ETV6, 1.55 fold enrichment (6-mer frequency, TF over GST control).
